Columns and labels:
Type in all cases: functional
[1] = system: Plasmodium falciparum; experiment: GSK_TCMDC: Inhibition of Plasmodium falciparum 3D7 in whole red blood cells, using parasite LDH activity as an index of growth. Test compounds present at 2uM
[2] = system: Plasmodium falciparum; experiment: GSK_TCMDC: Inhibition of Plasmodium falciparum Dd2 in whole red blood cells, using parasite LDH activity as an index of growth. Test compounds present at 2uM
[3] = system: HepG2; experiment: GSK_TCMDC: Percent inhibition of human HepG2 cell line. Test compounds present at 10uM.

SMILES	Inhibition [1] [%]	Inhibition [2] [%]	Inhibition [3] [%]
CCCCNC(=O)[C@H](CC1CCCCC1)NC(=O)c1ccc(O)c(-c2ccc(OC)cc2)c1	89	12	0
O=C(O)C(F)(F)F.c1cc(CN2CCN(CCN3CCOCC3)CC2)cc(-c2ccc(-c3nc4ccccc4[nH]3)cc2)c1	100	100	23
Cc1cc(NCCC(=O)NCCOc2ccccc2)nc(NCCc2ccc(F)cc2)n1.O=C(O)C(F)(F)F	97	4	14
COCCNCc1ncsc1-c1ccc2c(Nc3ccc(Oc4ccccc4)cc3)ccnc2c1	91	93	34
O=C(c1ccccc1F)N(Cc1ccc(Cl)cc1)c1ccccn1	84	58	0
O=C(Nc1cccc(CN2CCCN(Cc3ccc(O)cc3)CC2)c1)c1cc(F)cc(F)c1.O=C(O)C(F)(F)F	100	13	15
COc1cc(C(=O)N2CCOC(CCN3CCC(c4ccc(Cl)cc4)CC3)(c3ccc(Cl)c(Cl)c3)C2)cc(OC)c1OC (stereo unspecified)	91	80	44
O=C(Nc1ccc2c(c1)CCC2)c1nc(N2CCN(c3ccncc3)CC2)ccc1Cl.O=C(O)C(F)(F)F	100	97	55
O=C(NC1CCCCC1)N(CCCn1ccnc1)Cc1csc(-c2ccc(CNCc3ccccc3)cc2)n1.O=C(O)C(F)(F)F	97	48	5
Cc1cc(-c2cccc(CNC3CCN(C)CC3)c2)ccc1S(=O)(=O)NCCN1CCCC1.O=C(O)C(F)(F)F	100	0	18
Cn1nc(-c2ccccc2F)c2cc(C(=O)NC3CCN(Cc4ccccc4)CC3)sc21	97	34	5
Cc1nc(-c2nc(NCc3ccncc3)ncc2-c2ccsc2)sc1C	91	83	8
Cc1cc(N[C@@H](Cc2ccccc2)C(=O)NCc2cccs2)nc(NCCOc2ccccc2)n1.O=C(O)C(F)(F)F	93	31	2
CC(C)c1ccc(NC(=O)c2ccc(CN3CCCN(Cc4cccc(Cl)c4)CC3)cc2)cc1.O=C(O)C(F)(F)F	90	12	45
O=C(O)C(F)(F)F.c1ccc(CN2CCC(NCc3ccc(-c4ccc(CNC5CCCC5)cc4)cc3)CC2)cc1	100	98	24
COc1cc2nc(N(C)Cc3cccc(I)c3)nc(N)c2cc1OC	100	88	7
O=C(Nc1ccccc1F)NC1CCN(c2ccnc(Nc3ccc(F)cc3)n2)CC1	99	63	13
COc1cc(C=NNc2cc(C)nc3c(OC)cccc23)cc(OC)c1OC	94	49	2
CC(=O)O.Cc1cc(F)ccc1[C@H]1CNCCN1C(=O)N(C)[C@@H](C)c1cc(C(F)(F)F)cc(C(F)(F)F)c1	100	99	20
COc1c(C2CCN(CCCCNC(=O)c3ccc(-c4ccc(C#N)cc4)c(O)c3)CC2)ccc2c1CCCC2.Cl	100	78	35
Cl.O=C(NCCCCN1CCC(c2ccc3ccccc3c2O)CC1)c1ccc(-c2ccc(Cl)cc2)cc1	100	99	84
Clc1ccc(Nc2nc(Nc3ccc(Cl)c(Cl)c3)nc(Sc3nc4ccccc4[nH]3)n2)cc1Cl	99	100	10
COCCNCc1ccc(-c2cccc(CN(C(=O)NCCc3ccccc3)C3CCN(Cc4ccccc4)CC3)c2)cc1.O=C(O)C(F)(F)F	88	90	25
N#Cc1cc(C(=O)c2cc(Br)ccc2O)cn(C2CCCCC2)c1=O	89	9	3
COc1ccc(C=NN=c2cc(C)[nH]c3ccccc23)cc1OC	91	8	19
Cc1cccc2nc(-c3cccc(-c4cccc(NC(=O)C(C)CN(C)C)c4)c3)[nH]c12 (stereo unspecified)	100	97	16
CN(CCCCNC(=O)c1ccc(-c2ccccc2)cc1)C1CCc2c(O)cccc2C1.O=C(O)C(=O)O (stereo unspecified)	100	21	24

— ChEMBL document CHEMBL1157539, “Thousands of chemical starting points for antimalarial lead identification” (Nature, 2010)
